Source: the supplement of paper PMC3545927
This is one part of the list. How many sequences the whole screen found active is unknown.

Biological target: furin, P09958
Assay: furin cleavage Z-score vs untreated control; higher = more cleavage, active = 3.5 or more, inactive = 1 or less, 8 variable residues between constant flanks
In short: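 The cleavage Z-score is the log read count relative to furin-free reactions, lowess-adjusted and scaled by median absolute deviation. Counts came from sequencing DNA released from bead-bound 8-mer peptide–cDNA fusions after digestion with purified furin for 7.5, 15 or 30 min.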
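Further: purified furin at 1:10 enzyme:substrate in 50 mM HEPES pH 7.5.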

Sequence of furin, P09958 (P09958 whole entry): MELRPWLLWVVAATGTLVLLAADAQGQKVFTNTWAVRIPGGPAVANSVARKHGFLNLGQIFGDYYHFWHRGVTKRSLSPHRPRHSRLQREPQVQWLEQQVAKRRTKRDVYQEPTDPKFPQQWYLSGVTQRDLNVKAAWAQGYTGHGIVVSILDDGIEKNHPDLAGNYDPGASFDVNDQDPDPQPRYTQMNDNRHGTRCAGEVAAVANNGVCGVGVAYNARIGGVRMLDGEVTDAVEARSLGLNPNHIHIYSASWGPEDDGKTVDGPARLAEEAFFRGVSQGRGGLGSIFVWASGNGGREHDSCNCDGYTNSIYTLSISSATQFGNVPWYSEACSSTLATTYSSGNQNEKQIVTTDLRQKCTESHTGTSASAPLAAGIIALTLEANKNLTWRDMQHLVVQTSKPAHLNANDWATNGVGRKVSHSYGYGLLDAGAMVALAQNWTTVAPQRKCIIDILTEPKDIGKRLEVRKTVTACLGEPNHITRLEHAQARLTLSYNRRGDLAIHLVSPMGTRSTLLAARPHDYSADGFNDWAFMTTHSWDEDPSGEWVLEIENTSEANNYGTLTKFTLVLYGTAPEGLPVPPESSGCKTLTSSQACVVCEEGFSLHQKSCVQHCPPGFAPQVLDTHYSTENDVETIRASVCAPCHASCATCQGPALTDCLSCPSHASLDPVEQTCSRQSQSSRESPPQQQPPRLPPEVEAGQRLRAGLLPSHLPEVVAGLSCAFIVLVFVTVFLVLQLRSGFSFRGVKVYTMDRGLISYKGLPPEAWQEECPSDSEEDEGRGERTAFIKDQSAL

| Sequence | furin cleavage Z-score (7.5 min) | furin cleavage Z-score (15 min) | furin cleavage Z-score (30 min) |
| --- | --- | --- | --- |
| CAKQKALGLLAGNASASA [HC1025] | -0.454 (inactive) | 1.56 | 0.147 (inactive) |
| CALLLAAGVGAGNASASA [HC1659] | -1.34 (inactive) | -0.972 (inactive) | 0.0513 (inactive) |
| CADREVVTSTAGNASASA [HC2293] | 0.73 (inactive) | -0.878 (inactive) | 0.0278 (inactive) |
| CANVDQDLVGAGNASASA [HC712] | -0.364 (inactive) | -0.928 (inactive) | 0.183 (inactive) |
| CARHRRQIDRAGNASASA [FU5] | 8.52 (active) | 9.09 (active) | 7.54 (active) |
| CARHRARSVRAGNASASA [HC1621] | 5.03 (active) | 5.34 (active) | 5.83 (active) |
| CARHRRTPDRAGNASASA [FS-2555] | 3.94 (active) | 6.66 (active) | 4.45 (active) |
| CARALAHGVRAGNASASA [HC235] | -1.61 (inactive) | -0.489 (inactive) | -0.193 (inactive) |
| CACSQHLPYIAGNASASA [HC1016] | -1.19 (inactive) | -4.19 (inactive) | -2.45 (inactive) |
| CAGPLLCPAGAGNASASA [HC744] | -0.656 (inactive) | -1.61 (inactive) | -1.61 (inactive) |
| CATTPCSAHLAGNASASA [HC2478] | 0.336 (inactive) | 0.111 (inactive) | -0.164 (inactive) |
| CAVVCCSESYAGNASASA [HC2052] | -0.759 (inactive) | -0.905 (inactive) | -0.208 (inactive) |
| CAQRRRPTRPAGNASASA [FS-371] | -1.13 (inactive) | 0.703 (inactive) | -0.42 (inactive) |
| CAIPCRSIRDAGNASASA [FS-668] | 4.89 (active) | 6.2 (active) | 5.07 (active) |
| CAQRRRSIRDAGNASASA [FS-287] | 14.8 (active) | 16.3 (active) | 11.3 (active) |
| CASTTCSAHLAGNASASA [HC2518] | -0.961 (inactive) | -1.68 (inactive) | -0.439 (inactive) |
| CADPSRSRRRAGNASASA [FS-1448] | 0.778 (inactive) | 3.15 | 3.47 |
| CARVKRSRRRAGNASASA [FS-2839] | 10.1 (active) | 10.8 (active) | 9.23 (active) |
| CAGESRSRRRAGNASASA [FS-329] | 2.73 | 3.06 | 3.66 (active) |
| CAKTSRSRRRAGNASASA [FS-1225] | 5.45 (active) | 6.99 (active) | 6.15 (active) |
| CAKTSERSQPAGNASASA [HC186] | 2.56 | -0.461 (inactive) | 0.776 (inactive) |
| CAMWPLLLLLAGNASASA [HC557] | 0.169 (inactive) | 0.292 (inactive) | -0.0686 (inactive) |

| Sequence | furin cleavage Z-score (7.5 min) | furin cleavage Z-score (15 min) | furin cleavage Z-score (30 min) |
| --- | --- | --- | --- |
| CAQVLPCSFTAGNASASA [HC497] | 1.05 | -1.13 (inactive) | 0.347 (inactive) |
| CAVVCCSMHYAGNASASA [HC2075] | -0.613 (inactive) | 1.54 | 1.45 |
| CASSTSGITGAGNASASA [HC1338] | -0.675 (inactive) | -0.0853 (inactive) | -0.923 (inactive) |
| CAELVTSTWVAGNASASA [HC2165] | 1.19 | -1.53 (inactive) | 0.617 (inactive) |
| CAQYWRDKRLAGNASASA [FS-1154] | 0.77 (inactive) | 0.402 (inactive) | 0.0823 (inactive) |
| CATPARKKRLAGNASASA [FS-729] | 7.39 (active) | 8.85 (active) | 8.77 (active) |
| CALSDRKKRLAGNASASA [FS-1137] | 4.97 (active) | 5.99 (active) | 4.87 (active) |
| CALPPIIQRLAGNASASA [HC1600] | -1.17 (inactive) | -0.382 (inactive) | -0.2 (inactive) |
| CALMHRKKRLAGNASASA [FS-351] | 8.68 (active) | 11 (active) | 9.08 (active) |
| CAGSLRKKRLAGNASASA [FS-1528] | 8.24 (active) | 9.41 (active) | 8.69 (active) |
| CASVVTSTWVAGNASASA [HC2157] | 1.21 | -0.109 (inactive) | 0.831 (inactive) |
| CAGEPGDPDLAGNASASA [HC1357] | -1.27 (inactive) | -0.0644 (inactive) | 0.75 (inactive) |
| CAWVPCHRPSAGNASASA [HC2308] | -0.717 (inactive) | 2.59 | 0.688 (inactive) |
| CAEVPCHRESAGNASASA [HC2392] | 0.318 (inactive) | 1.09 | 0.395 (inactive) |
| CADFSLDPTFAGNASASA [HC892] | 0.169 (inactive) | -0.616 (inactive) | -1.12 (inactive) |
| CATTGEIPFYAGNASASA [HC845] | -1.32 (inactive) | -1.97 (inactive) | 0.0887 (inactive) |
| CAVQEDAASLAGNASASA [HC1535] | -1.62 (inactive) | -0.428 (inactive) | -0.272 (inactive) |
| CALCSALYVGAGNASASA [HC296] | -0.409 (inactive) | -0.564 (inactive) | 0.88 (inactive) |
| CAMFECSQHLAGNASASA [HC1687] | -0.00522 (inactive) | -0.149 (inactive) | -0.982 (inactive) |
| CAVVCWSMSYAGNASASA [HC87] | -0.794 (inactive) | -0.454 (inactive) | -0.791 (inactive) |
| CATPRRQKRLAGNASASA [FS-881] | 9.61 (active) | 11.3 (active) | 9.49 (active) |
| CARSQRSWRLAGNASASA [FS-1162] | -0.897 (inactive) | -0.415 (inactive) | -1.15 (inactive) |
